# Results from the supplement of paper PMC4466140.
# How the values were obtained:
# Assay in all cases: SPOT peptide array binding signal intensity (averaged, normalized) (arbitrary units (background-subtracted, floor 0; scale differs between SH3 domains)); higher = stronger binding of the SH3 domain to the peptide
# AgAbp1 = biological target: AgAbp1
# Outline: (§1)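 Detection of bound protein relied on anti-GST antibody, an HRP anti-mouse secondary and luminol, with imaging and quantification in Genespotter. The bound protein was GST-fused SH3 domains from four yeast species, incubated at 10 μg/ml overnight at 4°C in TBS-based blocking buffer on cellulose membranes carrying synthetic 15-mer peptides with cysteines replaced by serines. Binding signal is normalized, background-subtracted spot intensity averaged over replicates, in arbitrary units that differ between domains.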
# AgBbc1 = biological target: AgBbc1
# Outline: as §1
# AgBem1-D1 = biological target: AgBem1-D1
# Outline: as §1
# AgBzz1-D1 = biological target: AgBzz1-D1
# Outline: as §1
# AgBzz1-D2 = biological target: AgBzz1-D2
# Outline: as §1
# AgCyk3 = biological target: AgCyk3
# Outline: as §1
# AgFus1 = biological target: AgFus1
# Outline: as §1
# AgHof1 = biological target: AgHof1
# Outline: as §1
# AgHse1 = biological target: AgHse1
# Outline: as §1
# AgLsb1 = biological target: AgLsb1
# Outline: as §1
# AgLsb4 = biological target: AgLsb4
# Outline: as §1
# AgMyo5 = biological target: AgMyo5
# Outline: as §1
# AgNbp2 = biological target: AgNbp2
# Outline: as §1
# AgRvs167 = biological target: AgRvs167
# Outline: as §1
# AgSho1 = biological target: AgSho1
# Outline: as §1
# AgSla1-D1-D2 = biological target: AgSla1-D1-D2
# Outline: as §1
# AgSla1-D3 = biological target: AgSla1-D3
# Outline: as §1
# CaAbp1-D1 = biological target: CaAbp1-D1
# Outline: as §1
# CaAbp1-D2 = biological target: CaAbp1-D2
# Outline: as §1
# CaBbc1 = biological target: CaBbc1
# Outline: as §1
# CaBem1-D1 = biological target: CaBem1-D1
# Outline: as §1
# CaBzz1-D1 = biological target: CaBzz1-D1
# Outline: as §1
# CaBzz1-D2 = biological target: CaBzz1-D2
# Outline: as §1
# CaCyk3 = biological target: CaCyk3
# Outline: as §1
# CaFus1 = biological target: CaFus1
# Outline: as §1
# CaHof1 = biological target: CaHof1
# Outline: as §1
# CaHse1 = biological target: CaHse1
# Outline: as §1
# CaLsb1 = biological target: CaLsb1
# Outline: as §1
# CaLsb4 = biological target: CaLsb4
# Outline: as §1
# CaMyo5 = biological target: CaMyo5
# Outline: as §1
# CaNbp2 = biological target: CaNbp2
# Outline: as §1
# CaRvs167 = biological target: CaRvs167
# Outline: as §1
# CaRvs167-3 = biological target: CaRvs167-3
# Outline: as §1
# CaSho1 = biological target: CaSho1
# Outline: as §1
# CaSla1-D1-D2 = biological target: CaSla1-D1-D2
# Outline: as §1
# CaSla1-D3 = biological target: CaSla1-D3
# Outline: as §1
# ScAbp1 = biological target: ScAbp1
# Outline: as §1
# ScBbc1 = biological target: ScBbc1
# Outline: as §1
# ScBem1-D1 = biological target: ScBem1-D1
# Outline: as §1
# ScBzz1-D1 = biological target: ScBzz1-D1
# Outline: as §1
# ScBzz1-D2 = biological target: ScBzz1-D2
# Outline: as §1
# ScCyk3 = biological target: ScCyk3
# Outline: as §1
# ScFus1 = biological target: ScFus1
# Outline: as §1
# ScHof1 = biological target: ScHof1
# Outline: as §1
# ScHse1 = biological target: ScHse1
# Outline: as §1
# ScLsb1 = biological target: ScLsb1
# Outline: as §1
# ScLsb2 = biological target: ScLsb2
# Outline: as §1
# ScLsb3 = biological target: ScLsb3
# Outline: as §1
# ScLsb4 = biological target: ScLsb4
# Outline: as §1
# ScMyo3 = biological target: ScMyo3
# Outline: as §1
# ScMyo5 = biological target: ScMyo5
# Outline: as §1
# ScNbp2 = biological target: ScNbp2
# Outline: as §1
# ScPex13 = biological target: ScPex13
# Outline: as §1
# ScRvs167 = biological target: ScRvs167
# Outline: as §1
# ScSho1 = biological target: ScSho1
# Outline: as §1
# ScSla1-D1-D2 = biological target: ScSla1-D1-D2
# Outline: as §1
# ScSla1-D3 = biological target: ScSla1-D3
# Outline: as §1
# SpAbp1-D1 = biological target: SpAbp1-D1
# Outline: as §1
# SpBbc1 = biological target: SpBbc1
# Outline: as §1
# SpBzz1-D1 = biological target: SpBzz1-D1
# Outline: as §1
# SpBzz1-D2 = biological target: SpBzz1-D2
# Outline: as §1
# SpCyk3 = biological target: SpCyk3
# Outline: as §1
# SpHof1 = biological target: SpHof1
# Outline: as §1
# SpHof1-2 = biological target: SpHof1-2
# Outline: as §1
# SpHof1-3 = biological target: SpHof1-3
# Outline: as §1
# SpHse1 = biological target: SpHse1
# Outline: as §1
# SpLsb1 = biological target: SpLsb1
# Outline: as §1
# SpLsb4 = biological target: SpLsb4
# Outline: as §1
# SpMyo1 = biological target: SpMyo1
# Outline: as §1
# SpNbp2 = biological target: SpNbp2
# Outline: as §1
# SpPex13 = biological target: SpPex13
# Outline: as §1
# SpRvs167 = biological target: SpRvs167
# Outline: as §1
# SpSla1-D1-D2 = biological target: SpSla1-D1-D2
# Outline: as §1
# SpSla1-D3 = biological target: SpSla1-D3
# Outline: as §1
binder,measurement,setting,value
HKVLRPFLLRRLKKD,SPOT peptide array binding signal intensity,AgAbp1,172
same,SPOT peptide array binding signal intensity,AgBbc1,≤ 0
same,SPOT peptide array binding signal intensity,AgBem1-D1,≤ 0
same,SPOT peptide array binding signal intensity,AgBzz1-D1,1.5
same,SPOT peptide array binding signal intensity,AgBzz1-D2,31.5
same,SPOT peptide array binding signal intensity,AgCyk3,≤ 0
same,SPOT peptide array binding signal intensity,AgFus1,479
same,SPOT peptide array binding signal intensity,AgHof1,39.4
same,SPOT peptide array binding signal intensity,AgHse1,2970
same,SPOT peptide array binding signal intensity,AgLsb1,0.5
same,SPOT peptide array binding signal intensity,AgLsb4,19.5
same,SPOT peptide array binding signal intensity,AgMyo5,≤ 0
same,SPOT peptide array binding signal intensity,AgNbp2,45.8
same,SPOT peptide array binding signal intensity,AgRvs167,0.5
same,SPOT peptide array binding signal intensity,AgSho1,156
same,SPOT peptide array binding signal intensity,AgSla1-D1-D2,27
same,SPOT peptide array binding signal intensity,AgSla1-D3,2.75
same,SPOT peptide array binding signal intensity,CaAbp1-D1,569
same,SPOT peptide array binding signal intensity,CaAbp1-D2,617
same,SPOT peptide array binding signal intensity,CaBbc1,≤ 0
same,SPOT peptide array binding signal intensity,CaBem1-D1,3.5
same,SPOT peptide array binding signal intensity,CaBzz1-D1,≤ 0
same,SPOT peptide array binding signal intensity,CaBzz1-D2,≤ 0
same,SPOT peptide array binding signal intensity,CaCyk3,≤ 0
same,SPOT peptide array binding signal intensity,CaFus1,2980
same,SPOT peptide array binding signal intensity,CaHof1,7.63e-06
same,SPOT peptide array binding signal intensity,CaHse1,124
same,SPOT peptide array binding signal intensity,CaLsb1,≤ 0
same,SPOT peptide array binding signal intensity,CaLsb4,≤ 0
same,SPOT peptide array binding signal intensity,CaMyo5,≤ 0
same,SPOT peptide array binding signal intensity,CaNbp2,715
same,SPOT peptide array binding signal intensity,CaRvs167,6.08
same,SPOT peptide array binding signal intensity,CaRvs167-3,281
same,SPOT peptide array binding signal intensity,CaSho1,736
same,SPOT peptide array binding signal intensity,CaSla1-D1-D2,8.5
same,SPOT peptide array binding signal intensity,CaSla1-D3,15.5
same,SPOT peptide array binding signal intensity,ScAbp1,271
same,SPOT peptide array binding signal intensity,ScBbc1,≤ 0
same,SPOT peptide array binding signal intensity,ScBem1-D1,19.5
same,SPOT peptide array binding signal intensity,ScBzz1-D1,22.5
same,SPOT peptide array binding signal intensity,ScBzz1-D2,≤ 0
same,SPOT peptide array binding signal intensity,ScCyk3,38
same,SPOT peptide array binding signal intensity,ScFus1,742
same,SPOT peptide array binding signal intensity,ScHof1,≤ 0
same,SPOT peptide array binding signal intensity,ScHse1,2170
same,SPOT peptide array binding signal intensity,ScLsb1,≤ 0
same,SPOT peptide array binding signal intensity,ScLsb2,≤ 0
same,SPOT peptide array binding signal intensity,ScLsb3,≤ 0
same,SPOT peptide array binding signal intensity,ScLsb4,≤ 0
same,SPOT peptide array binding signal intensity,ScMyo3,1.12
same,SPOT peptide array binding signal intensity,ScMyo5,2.5
same,SPOT peptide array binding signal intensity,ScNbp2,102
same,SPOT peptide array binding signal intensity,ScPex13,0.5
same,SPOT peptide array binding signal intensity,ScRvs167,3.42
same,SPOT peptide array binding signal intensity,ScSho1,994
same,SPOT peptide array binding signal intensity,ScSla1-D1-D2,≤ 0
same,SPOT peptide array binding signal intensity,ScSla1-D3,3.25
same,SPOT peptide array binding signal intensity,SpAbp1-D1,250
same,SPOT peptide array binding signal intensity,SpBbc1,3
same,SPOT peptide array binding signal intensity,SpBzz1-D1,70
same,SPOT peptide array binding signal intensity,SpBzz1-D2,7.63e-06
same,SPOT peptide array binding signal intensity,SpCyk3,1.5
same,SPOT peptide array binding signal intensity,SpHof1,74.8
same,SPOT peptide array binding signal intensity,SpHof1-2,4
same,SPOT peptide array binding signal intensity,SpHof1-3,1720
same,SPOT peptide array binding signal intensity,SpHse1,2230
same,SPOT peptide array binding signal intensity,SpLsb1,≤ 0
same,SPOT peptide array binding signal intensity,SpLsb4,≤ 0
same,SPOT peptide array binding signal intensity,SpMyo1,2.62
same,SPOT peptide array binding signal intensity,SpNbp2,222
same,SPOT peptide array binding signal intensity,SpPex13,13.5
same,SPOT peptide array binding signal intensity,SpRvs167,0.333
same,SPOT peptide array binding signal intensity,SpSla1-D1-D2,≤ 0
same,SPOT peptide array binding signal intensity,SpSla1-D3,5.5
AGKRRLPLVRFKASD,SPOT peptide array binding signal intensity,AgAbp1,162
same,SPOT peptide array binding signal intensity,AgBbc1,109
same,SPOT peptide array binding signal intensity,AgBem1-D1,301
same,SPOT peptide array binding signal intensity,AgBzz1-D1,44
same,SPOT peptide array binding signal intensity,AgBzz1-D2,40.5
same,SPOT peptide array binding signal intensity,AgCyk3,5
same,SPOT peptide array binding signal intensity,AgFus1,783
same,SPOT peptide array binding signal intensity,AgHof1,84
same,SPOT peptide array binding signal intensity,AgHse1,1070
same,SPOT peptide array binding signal intensity,AgLsb1,4
same,SPOT peptide array binding signal intensity,AgLsb4,214
same,SPOT peptide array binding signal intensity,AgMyo5,2
same,SPOT peptide array binding signal intensity,AgNbp2,232
same,SPOT peptide array binding signal intensity,AgRvs167,6
same,SPOT peptide array binding signal intensity,AgSho1,218
same,SPOT peptide array binding signal intensity,AgSla1-D1-D2,736
same,SPOT peptide array binding signal intensity,AgSla1-D3,11.8
same,SPOT peptide array binding signal intensity,CaAbp1-D1,1220
same,SPOT peptide array binding signal intensity,CaAbp1-D2,806
same,SPOT peptide array binding signal intensity,CaBbc1,259
same,SPOT peptide array binding signal intensity,CaBem1-D1,80.5
same,SPOT peptide array binding signal intensity,CaBzz1-D1,125
same,SPOT peptide array binding signal intensity,CaBzz1-D2,147
same,SPOT peptide array binding signal intensity,CaCyk3,69
same,SPOT peptide array binding signal intensity,CaFus1,2040
same,SPOT peptide array binding signal intensity,CaHof1,0.75
same,SPOT peptide array binding signal intensity,CaHse1,71.5
same,SPOT peptide array binding signal intensity,CaLsb1,2
same,SPOT peptide array binding signal intensity,CaLsb4,173
same,SPOT peptide array binding signal intensity,CaMyo5,3
IVNKPLPPLPVAGSS,SPOT peptide array binding signal intensity,SpBzz1-D2,≤ 0
same,SPOT peptide array binding signal intensity,SpCyk3,3
same,SPOT peptide array binding signal intensity,SpHof1,2930
same,SPOT peptide array binding signal intensity,SpHof1-2,3490
same,SPOT peptide array binding signal intensity,SpHof1-3,5540
same,SPOT peptide array binding signal intensity,SpHse1,15
same,SPOT peptide array binding signal intensity,SpLsb1,47
same,SPOT peptide array binding signal intensity,SpLsb4,1.5
same,SPOT peptide array binding signal intensity,SpMyo1,184
same,SPOT peptide array binding signal intensity,SpNbp2,11
same,SPOT peptide array binding signal intensity,SpPex13,15
same,SPOT peptide array binding signal intensity,SpRvs167,1580
same,SPOT peptide array binding signal intensity,SpSla1-D1-D2,1200
same,SPOT peptide array binding signal intensity,SpSla1-D3,≤ 0
